# Laboratory results taken from PubChem BioAssay AID1259372 (The Scripps Research Institute Molecular Screening Center, 2018).
# The campaign covered roughly 4,700 compounds. About 760 (16%) were called active.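 The calls were made as follows: active = inhibition above a cutoff derived from the DMSO control wells (cut at about 28% in these data); inactive = the rest.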 Only a sample is shown.
# Biological target: Microphthalmia-associated transcription factor (Homo sapiens) (UniProt O75030)
# Experiment: blockers of human MITF dimerization – biochemical, AlphaScreen, triplicate, confirmation (AID 1259372)
# Conditions: AlphaScreen MITF homodimerization, biotin/His-MITF beads; at 2.6 µM; hits give high values
# Sequence of Microphthalmia-associated transcription factor (Homo sapiens) (O75030 whole entry, looked up): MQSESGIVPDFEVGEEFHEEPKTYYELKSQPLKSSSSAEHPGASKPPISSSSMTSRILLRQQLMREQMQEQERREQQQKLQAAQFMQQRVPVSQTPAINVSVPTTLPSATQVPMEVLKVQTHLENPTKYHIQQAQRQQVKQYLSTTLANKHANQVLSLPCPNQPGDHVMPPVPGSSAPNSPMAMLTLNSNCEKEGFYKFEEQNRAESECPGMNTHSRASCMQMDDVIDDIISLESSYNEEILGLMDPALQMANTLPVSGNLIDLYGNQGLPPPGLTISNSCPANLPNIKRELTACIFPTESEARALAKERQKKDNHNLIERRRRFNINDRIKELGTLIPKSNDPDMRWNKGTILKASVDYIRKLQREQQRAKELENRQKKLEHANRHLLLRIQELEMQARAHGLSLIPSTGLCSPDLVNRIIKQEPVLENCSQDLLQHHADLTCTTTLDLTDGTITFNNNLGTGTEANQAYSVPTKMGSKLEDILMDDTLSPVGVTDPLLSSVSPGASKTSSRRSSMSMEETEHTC
row,SMILES,inhibition
1,COc1cc(CN2CCN(C(=O)C(c3ccccc3)c3ccccc3)CC2)cc(OC)c1OC,5.49% (inactive)
2,CC(C)c1ccc(C2/C(=C(/O)c3ccccc3)C(=O)C(=O)N2CCN(C)C)cc1 (centres undefined),4.9% (inactive)
3,COc1ccc(Br)cc1CN1CCN(CCOCCO)CC1,-4.85% (inactive)
4,COc1ccc(CN2CCN(Cc3ccccc3C(F)(F)F)CC2)cc1OC,24.4% (inactive)
5,COc1cc(CN2CCN(Cc3ccc(Cl)cc3)CC2)c([N+](=O)[O-])cc1OC,5.78% (inactive)
6,Cn1c(=NC(=O)COc2ccccc2)sc2cc(S(C)(=O)=O)ccc21,4.53% (inactive)
7,COc1cc(CN2CCN(Cc3ccc(C)cc3)CC2)c([N+](=O)[O-])cc1OC,6.72% (inactive)
8,COc1ccc2c(c1)CC(C(=O)Nc1ccc(-c3cn[nH]c3)cc1OCC(N)=O)CO2 (centres undefined),40.3% (active)
9,COc1ccc(-c2nc(Nc3cc(OC)c(OC)c(OC)c3)c3[nH]cnc3n2)cc1,14% (inactive)
10,COc1cc(CN2CCN(Cc3cc(OC)c(OC)cc3OC)CC2)cc(OC)c1,7.67% (inactive)
11,Cc1cc(S(=O)(=O)Nc2ccc3c(c2)OCCO3)ccc1-n1cnnn1,5.76% (inactive)
12,COc1cccc(OC)c1C(=O)N1CCN(Cc2cccnc2)CC1,-5.41% (inactive)
13,O=C(c1cccs1)N1CCC(N2CCN(Cc3ccccc3)CC2)CC1,1.58% (inactive)
14,CN(C)CC(C)(C)CNCc1nnc(-c2ccccc2)o1,-4.13% (inactive)
15,CC(=O)N1CCN(CC(=O)Nc2ccc(C)c(F)c2)CC1,-10.5% (inactive)
16,COc1ccc(CN2CCN(Cc3cccnc3)CC2)cc1OCc1ccccc1,3.98% (inactive)
17,CCCS(=O)(=O)N1CCN(Cc2ccc(OC)c(OCc3ccccc3)c2)CC1,-0.41% (inactive)
18,Cc1ccc(NC(=O)COC(=O)CCC(=O)Nc2sc3c(c2C(N)=O)CCC3)cc1F,87.4% (active)
19,Cc1nnc(N2CCC(Cc3ccccc3)CC2)c2ccccc12,2.32% (inactive)
20,CCCCCOc1ccc(OC(=O)c2ccc(-c3ccc(CCC)cn3)cc2)cc1,4.5% (inactive)
21,c1ccc(CCCCNc2nccc(Nc3ccncn3)n2)cc1,-1.64% (inactive)
22,CCCn1c(C)cc(-c2csc(NC(=O)Cc3ccsc3)n2)c1C,21.7% (inactive)

row,SMILES,inhibition
1,Brc1cccc(CN2CCN(Cc3cccnc3)CC2)c1,5.44% (inactive)
2,O=C(C1CCN(Cc2nc3ccccc3[nH]2)CC1)N1CCN(c2ccccn2)CC1,0.24% (inactive)
3,CCN1CCN(CC(O)COc2cccc(C(=O)OC)c2)CC1 (centres undefined),-4.86% (inactive)
4,Cn1c(-c2ccc(F)cc2)cnc1NCc1cccnc1,-19.5% (inactive)
5,COc1cc(CN2CCN(Cc3ccccc3Br)CC2)cc(OC)c1,9.11% (inactive)
6,COc1ccc(C2C(C(C)=O)=C(C)N=C3SCC(=O)N32)c(OC)c1 (centres undefined),-3.48% (inactive)
7,O=[N+]([O-])c1ccccc1CN1CCN(Cc2ccccc2C(F)(F)F)CC1,3.85% (inactive)
8,COC(=O)CSc1nc(C2CC2)nc2ccccc12,5.56% (inactive)
9,c1ccc(Oc2cccc(OCCCCn3cncn3)c2)cc1,-15.6% (inactive)
10,O=C1c2ccccc2C(O)N1Cc1ccccc1Cl (centres undefined),-9.08% (inactive)
11,N#C/C(=C/c1ccc(-c2ccc3c(c2)C(=O)NC3=O)o1)C(=O)O,6.58% (inactive)
12,COc1cccc(CN2CCN(C(=O)c3ccccc3F)CC2)c1,-1.9% (inactive)
13,COc1ccc(CNCC2CN(CC(C)C)CCO2)cc1 (centres undefined),10% (inactive)
14,O=S(=O)(c1ccc(Br)cc1Cl)N1CCN(CCc2ccncc2)CC1,11.6% (inactive)
15,CCOc1ccccc1N1CCN(Cc2cc(OC)c(O)c([N+](=O)[O-])c2)CC1,32.4% (active)
16,COc1cc(CN2CCN(Cc3ccc(OC)c(OC)c3)CC2)cc(OC)c1,4.54% (inactive)
17,CC(C)(C)NCCOCCOc1ccc(Cl)c(Cl)c1,4.77% (inactive)
18,COc1ccc(OC)c(CN2CCN(Cc3ccccc3OC)CC2)c1,10.6% (inactive)
19,Clc1cccc(CN2CCN(C3CCCC3)CC2)c1,12.9% (inactive)
20,Cn1c(=O)oc2cc(S(=O)(=O)N3CCC(C(=O)NC(C)(C)C)CC3)ccc21,-16.9% (inactive)
21,c1cc2c(cc1CN1CCN(C3CCCCC3)CC1)OCO2,-2.28% (inactive)
22,c1cc2c(cc1CNc1nc(Nc3ccc(N4CCOCC4)cc3)c3ncn(C4CCCCC4)c3n1)OCO2,71.3% (active)

row,SMILES,inhibition
1,NC(=O)COC(=O)/C=C/c1ccc(I)o1,57.8% (active)
2,CC1CCCC(N2CCN(Cc3ccccc3Cl)CC2)C1 (centres undefined),-6.77% (inactive)
3,COc1cccc(CN2CCN(CCCc3ccccc3)CC2CCO)c1 (centres undefined),-0.58% (inactive)
4,Cc1nc(NC2CC2)cc(-c2ccc(F)cc2)n1,12% (inactive)
5,COc1ccc(COCC(O)CNCC(C)(C)CN(C)C)cc1OC (centres undefined),3.01% (inactive)
6,CCNc1nc(NCC)nc(C(=O)O)n1,54.9% (active)
7,CC1CN(CCOc2ccccc2[N+](=O)[O-])CC(C)O1 (centres undefined),6.95% (inactive)
8,COc1cc(OC)c(OC)cc1CN1CCN(Cc2ccc(F)cc2)CC1,-1.09% (inactive)
9,COc1cc2nc(-c3cccc(C(C)=O)c3)nc(N)c2cc1OC,-8.94% (inactive)
10,O=C(O)CCCCCNC(=O)/C(=C\c1ccco1)NC(=O)c1ccccc1,25.9% (inactive)
11,O=C(CCC(=O)OCc1ccc(Cl)cc1)Nc1ccc([N+](=O)[O-])cc1,13.1% (inactive)
12,CCN1CCN(CCCOc2ccc(C(C)=O)cc2OC)CC1,1.36% (inactive)
13,CN1CCN(CCOCCOc2ccccc2Cl)CC1,6.9% (inactive)
14,C=CCNCCOCCOc1cc(C)ccc1C(C)(C)C,7.1% (inactive)
15,CCN1CCN(CCOCCOc2ccc([N+](=O)[O-])cc2)CC1,3.04% (inactive)
16,Cc1ccc(C(C)C)c(OCCN2CCNCC2)c1,-8.7% (inactive)
17,Cc1ccc(NC(=O)CNCCCSc2ccccc2)cc1C,14.7% (inactive)
18,NS(=O)(=O)c1cccc(NC(=O)COc2ncnc3sc(-c4ccccc4)cc23)c1,13.3% (inactive)
19,CC(=O)c1ccc(NC(=O)C(C)NCc2ccc(C)cc2)cc1 (centres undefined),3.11% (inactive)
20,O=C(c1cccc(Cl)c1)N1CCN(Cc2cccnc2)CC1,16.8% (inactive)
